The whole screen tested about 310,000 compounds, of which about 2,200 (0.71%) showed an effect of 50% or more. Effects have a minus sign here. Many of the other results were omitted from the sample, so strong results are more common in it than they were.
The compounds below were run against human ether-à-go-go-related gene (hERG) potassium channel (human, UniProt Q12809) (assay: primary screen, population patch clamp on CHO cells stably expressing hERG; higher = less effect of the substance).
Chain of human ether-à-go-go-related gene (hERG) potassium channel (Q12809 whole entry, looked up): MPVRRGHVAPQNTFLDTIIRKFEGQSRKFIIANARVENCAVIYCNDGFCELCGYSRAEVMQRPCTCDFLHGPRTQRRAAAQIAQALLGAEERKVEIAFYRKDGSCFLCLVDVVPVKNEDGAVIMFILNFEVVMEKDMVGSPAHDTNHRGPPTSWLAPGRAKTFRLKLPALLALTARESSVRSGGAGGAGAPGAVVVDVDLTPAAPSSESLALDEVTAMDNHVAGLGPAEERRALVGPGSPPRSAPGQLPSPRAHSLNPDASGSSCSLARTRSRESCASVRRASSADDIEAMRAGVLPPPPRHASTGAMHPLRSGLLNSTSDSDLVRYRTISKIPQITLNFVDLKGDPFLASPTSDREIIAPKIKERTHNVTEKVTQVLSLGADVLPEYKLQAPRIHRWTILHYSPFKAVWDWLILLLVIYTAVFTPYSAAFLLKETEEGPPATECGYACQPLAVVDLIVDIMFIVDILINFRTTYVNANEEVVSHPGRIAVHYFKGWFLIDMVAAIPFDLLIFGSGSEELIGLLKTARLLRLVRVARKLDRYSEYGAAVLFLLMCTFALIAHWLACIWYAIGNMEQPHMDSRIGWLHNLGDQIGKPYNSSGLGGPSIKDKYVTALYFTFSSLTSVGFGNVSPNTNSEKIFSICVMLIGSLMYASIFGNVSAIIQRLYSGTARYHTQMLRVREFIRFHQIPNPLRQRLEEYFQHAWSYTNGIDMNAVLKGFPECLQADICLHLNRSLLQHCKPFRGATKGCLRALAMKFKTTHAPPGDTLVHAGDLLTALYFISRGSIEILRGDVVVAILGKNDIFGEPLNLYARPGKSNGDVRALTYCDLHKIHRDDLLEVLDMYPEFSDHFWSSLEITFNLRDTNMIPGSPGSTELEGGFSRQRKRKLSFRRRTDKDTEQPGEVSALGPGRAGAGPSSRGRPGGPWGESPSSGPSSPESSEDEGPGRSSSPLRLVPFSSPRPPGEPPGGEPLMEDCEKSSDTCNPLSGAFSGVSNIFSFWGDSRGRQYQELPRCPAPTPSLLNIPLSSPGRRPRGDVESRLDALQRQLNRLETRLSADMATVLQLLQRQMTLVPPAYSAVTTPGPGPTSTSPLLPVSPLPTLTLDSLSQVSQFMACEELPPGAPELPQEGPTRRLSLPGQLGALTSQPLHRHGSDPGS

| SMILES | hERG current change (%, negative = inhibition) at 1uM [%] |
| --- | --- |
| CCN(CC)S(=O)(=O)c1cc(C(=O)N(C)CC(=O)Nc2ccc(Cl)cc2)ccc1Cl | -1.15 |
| CCN(CC)CCCN(C(=O)c1ccco1)c1nc(-c2ccc(C)cc2)cs1.Cl | -90.2 |
| C=CCNC(=O)CSc1nnc(C(CC)N(C)C)n1C1CCCCC1 (centres unmarked) | 8.12 |
| O=C(Nc1cccc(Cl)c1N1CCOCC1)c1ccco1 | 4.55 |
| Cc1ccc(NC(=O)CSc2ccccc2NC(=O)c2cccc(Cl)c2)cc1Cl | 0.293 |
| CC1CC(C)CN(CC(=O)c2cccs2)C1 (centres unmarked) | -7.65 |
| Cc1ccn2c(=O)nc(SCC(=O)N3CCCCCC3)nc2c1 | 19.6 |
| C=CCNC(=O)c1sc(=S)n(-c2ccc(C(=O)OCC)cc2)c1N | 2.24 |
| CCOC(=O)c1c(NC(=O)C2C3C=CC(C3)C2C(=O)O)sc2c1CCC(CC)C2 (centres unmarked) | 14 |
| CC(C(=O)N(C)Cc1ccccc1)N1CCN(C/C=C/c2ccccc2)CC1 (centres unmarked) | -73.5 |
| Cc1ccc(OCCN(C)C(=O)c2cc(COc3ccc(F)cc3F)on2)cc1 | -0.323 |
| CCN1CCS/C1=C/C=C/C1=[N+](CC)CCS1.[I-] | 3.64 |
| CCOC(=O)C1(Cc2cccc(OC)c2)CCN(Cc2cccc(O)c2)CC1 | -9.46 |
| COCc1ccc(CN2CCCC(CCC(=O)NCc3cccc(OC)c3)C2)o1 (centres unmarked) | 11 |
| CCN(CC(=O)Nc1ccc(NC(C)=O)cc1)C(=O)c1cc2c(s1)CCCCC2 | 2.11 |
| c1ccc(N2CCN(c3nc(-c4ccccn4)nc4ccccc34)CC2)cc1 | -26.9 |
| CC1(C)CC2(CC(c3ccccc3)Oc3cc(O)ccc32)NC(=S)N1 (centres unmarked) | 6.06 |
| COc1ccc(N2CCN(C(=O)c3oc4ccccc4c3NC(=O)Cc3cccc(OC)c3)CC2)cc1 | 3.16 |
| O=c1c2ccccc2nc2n1CC/C2=C\N1CCN(c2ccc([N+](=O)[O-])cc2)CC1 | -62.1 |
| O=C(O)C(=O)O.O=[N+]([O-])c1ccc(S(=O)(=O)N2CCN(Cc3ccco3)CC2)cc1 | 18.9 |
| COc1cccc(C(=O)CN2CCN(S(=O)(=O)c3cccc([N+](=O)[O-])c3)CC2)c1 | 6.87 |
| O=[N+]([O-])c1ccc(N2CCN(C(=S)Nc3ccccc3)CC2)cc1 | 5.2 |
| CCN(CC)S(=O)(=O)c1cccc(C(=O)NCCc2ccccc2)c1 | -5.67 |
| Cc1cccn2c(CN3CCCC(c4ccccc4)C3)c(C(=O)N3CCOCC3)nc12 (centres unmarked) | -53.3 |
| COc1ccccc1CCc1nnc(CCC(=O)N(C)Cc2ccncc2C)o1 | 16.2 |
| COc1ccc(CN2CCN(c3ccccn3)CC2)c(OC)c1 | -52 |
| CCCCc1nc(Cl)c(C#N)c2c1CCCC2 | 5.82 |

| SMILES | hERG current change (%, negative = inhibition) at 1uM [%] |
| --- | --- |
| Cc1cccc(OCC(=O)Nc2ccc3c(c2)nc(CCN2CCN(C)CC2)n3C)c1 | -6.31 |
| CCOc1ccccc1NC(=O)CSc1nc2cccnc2n1C | 5.84 |
| Fc1ccc(C[n+]2c(-c3ccccc3)cc(-c3ccccc3)cc2-c2ccccc2)cc1.[O-][Cl+3]([O-])([O-])[O-] | -27.1 |
| Cc1cc(N2CCC(C)CC2)nc2ccc(N3C(=O)CCC3=O)cc12 | 9.64 |
| CCCn1c(=N)n(CC(O)COc2ccc(C)cc2)c2ccccc21.Cl (centres unmarked) | -68 |
| CCOc1ccc(C(=O)N2CCC(C(=O)c3ccc4c(c3)OCCO4)CC2)cc1 | -61.5 |
| Cc1cc(C)nc(/N=C(\N)Nc2ccc(OCCC(C)C)cc2)n1 | -55.9 |
| COc1ccc(CN2CCC(Oc3ccc(C(=O)NCc4ccccn4)cc3)CC2)c(F)c1 | 7.46 |
| COc1ccc(CCNC(=O)C(C)n2nc(C)n3c(cc4occc43)c2=O)cc1OC (centres unmarked) | 12.2 |
| O=C1NC(=S)N(c2ccccc2)C(=O)/C1=C/c1ccco1 | 5.88 |
| O=C(Nc1ccnn1C1CCN(C/C=C/c2ccccc2)CC1)c1ccccc1 | -64.4 |
| Cc1ccc2c(c1)N(C(=O)CCC(=O)NCc1cccnc1)CCO2 | -4.63 |
| CCOC(=O)N1CCC(NC(=O)c2cnn3cccnc23)CC1 | -4.76 |
| CC(=O)N=c1c(C#N)cc2c(=O)n3ccccc3nc2n1CCCOC(C)C | 8.03 |
| CCOC(=O)C1=C(CSc2nncn2C)NC(=O)NC1c1cc(OCC)ccc1OCC (centres unmarked) | 5.34 |
| CCCCC(=O)N1CCCC(c2nc3c(nnn3Cc3cc(C)ccc3C)c(=O)[nH]2)C1 (centres unmarked) | 3.86 |
| CC(C)(C)C(=O)N1NC(=Nc2ccccc2)SC1(C)C | 7.38 |
| OCC1(CC2CCCCO2)CCN(C/C=C/c2ccccc2)CC1 (centres unmarked) | -2.99 |
| CCn1nccc1C(=O)Nc1cc(Cl)ccc1Cl | 0.897 |
| CSc1ccc(/C=C(/NC(=O)c2ccccc2)C(=O)N2CCN(C)CC2)cc1 | -48.7 |
| Cc1ccc(C#CC[N+]2(CC#Cc3ccc(C)cc3)CCCCC2)cc1.[Br-] | -51.8 |
| Cc1cccc(N2CCN(C(=O)c3cc4c(=O)[nH]c5ccccc5c4n3C)CC2)c1C | 11.2 |
| COc1ccccc1COCC(O)CNCC1(N2CCCCC2)CCCCC1.O=C(O)C(=O)O (centres unmarked) | 0.206 |
| CCOc1cc(C2C(C(=O)OCC(C)C)=C(C)N=C3SCCC(=O)N32)ccc1OC(C)=O (centres unmarked) | -0.245 |
| Cc1nc2ccc([N+](=O)[O-])cc2c(=O)n1Cc1ccc(Br)cc1 | 14.8 |
| O=C(Nc1ccccc1Cl)c1cc(S(=O)(=O)N2CCCCC2)ccc1N1CCOCC1 | -5.21 |

— paper PMC4336329 (PLoS ONE, 2015)
